Experimental data reported in ChEMBL document CHEMBL3988442, “University of Dundee, Small-Polar-MMV Screening Library” (2021).

Columns and labels:
[1] = biological target: T1, Aspartate--tRNA(Asp/Asn) ligase (Mycobacterium tuberculosis (strain ATCC 25618 / H37Rv)) (UniProt P9WFW3); assay: Assay for Asp RNA synthetase-1 from Mycobacterium tuberculosis; format: functional; parameters: scale not given: direction of the effect not stated beside the values; settings: 30 µM; note: in the data most compounds retested in dose-response had high values
T1 sequence (whole entry): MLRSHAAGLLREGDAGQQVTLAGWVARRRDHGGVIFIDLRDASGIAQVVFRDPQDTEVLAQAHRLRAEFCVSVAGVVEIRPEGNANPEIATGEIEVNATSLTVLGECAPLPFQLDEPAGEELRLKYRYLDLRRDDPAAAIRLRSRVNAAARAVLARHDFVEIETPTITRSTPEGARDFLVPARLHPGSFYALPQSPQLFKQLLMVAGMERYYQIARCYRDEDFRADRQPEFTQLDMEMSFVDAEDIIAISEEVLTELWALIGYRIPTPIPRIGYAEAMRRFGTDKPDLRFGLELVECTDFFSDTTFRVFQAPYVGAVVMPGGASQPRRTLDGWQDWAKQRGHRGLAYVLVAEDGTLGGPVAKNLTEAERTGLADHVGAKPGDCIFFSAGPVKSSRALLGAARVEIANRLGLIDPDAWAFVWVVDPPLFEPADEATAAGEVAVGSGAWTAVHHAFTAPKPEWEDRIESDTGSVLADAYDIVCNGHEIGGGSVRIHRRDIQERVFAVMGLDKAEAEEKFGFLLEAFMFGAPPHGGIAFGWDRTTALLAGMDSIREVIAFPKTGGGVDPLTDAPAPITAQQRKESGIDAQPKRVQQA

[2] = biological target: Shiga toxin 2 (Escherichia coli O157:H7) (UniProt P09385+P09386); assay: E. coli 0.157:H7 Shiga Toxin SOP - stx2 screening assay; format: functional; parameters: scale not given: direction of the effect not stated beside the values; settings: 30 µM

Q: Which results are given for `Cc1cn(CC(=O)NC2CCN(C(=O)C3CC3)CC2)c2ccccc12`?
A: Percent Effect [1]: 2.13%; Percent Effect [2]: 6.97%

Q: `Cn1ncc2c1CCCC2NCc1cnc(-c2ccccc2)nc1` (configuration not stated) was tested. Which Percent Effect [1] did it give?
A: The Percent Effect was 8.81%.

Q: What about the Percent Effect [2] of the same compound?
A: Its Percent Effect is -1.99%.

Q: With `COc1c(C)cnc(CN2CCCCC2Cn2nc(C)nc2C)c1C` (configuration not stated) as the compound, how does the Percent Effect [1] read?
A: The Percent Effect was -2.54%.

Q: And the Percent Effect [2]?
A: The Percent Effect was -21.3%.

Q: For `COc1ccc(CC(=O)N2CCc3nnc(N(C)C)cc3C2)cc1F`, which Percent Effect [1] is on record?
A: Its Percent Effect is 2.43%.

Q: And the Percent Effect [2]?
A: The Percent Effect was -57.1%.

Q: `Cc1cc(C)nc(NC(=O)C(C)Oc2ccc3c(c2)OCO3)n1` (configuration not stated) was tested. Which Percent Effect [1] did it give?
A: The Percent Effect was 12.6%.

Q: What about the Percent Effect [2] of the same compound?
A: The Percent Effect was -50%.

Q: For `CCS(=O)(=O)NC[C@]12COC[C@H]1CN(Cc1cccc(OC)c1)C2`, which Percent Effect [1] is on record?
A: The Percent Effect was 0.596%.

Q: What about the Percent Effect [2] of the same compound?
A: The Percent Effect was 1.39%.

Q: With `Cc1ccc2c(c1)CN(C(=O)c1ccccc1F)C(CN(C)C)CO2` (configuration not stated) as the compound, how does the Percent Effect [1] read?
A: Its Percent Effect is 5.11%.

Q: And the Percent Effect [2]?
A: Its Percent Effect is 3.26%.

Q: `CC(=O)N1CCCC(c2ccc(Nc3nc(C)cc(C)n3)cn2)C1` (configuration not stated) was tested. Which Percent Effect [1] did it give?
A: The Percent Effect was -1.31%.

Q: And the Percent Effect [2]?
A: Its Percent Effect is 3.11%.

Q: How did the Percent Effect [1] turn out when `CCn1ccnc1CN1CCN(Cc2ccccn2)CC1C` (configuration not stated) was run?
A: Its Percent Effect is -1.39%.

Q: What about the Percent Effect [2] of the same compound?
A: Its Percent Effect is -13.6%.

Q: What does the source list for `O=C(c1ccno1)N1CC[C@@H]2O[C@@H](COCCN3CCCC3)CC[C@@H]21`?
A: Percent Effect [1]: -0.779%; Percent Effect [2]: -4.5%

Q: `COCC(=O)N1CC[C@@H]2O[C@H](COCc3ccncc3)CC[C@@H]21` was tested. Which Percent Effect [1] did it give?
A: Its Percent Effect is 4.14%.

Q: And the Percent Effect [2]?
A: Its Percent Effect is -2.38%.

Q: `CC(C(=O)N1CCc2ccccc2C1)n1cc(Br)cn1` (configuration not stated) was tested. Which Percent Effect [1] did it give?
A: The Percent Effect was 2.59%.

Q: What about the Percent Effect [2] of the same compound?
A: Its Percent Effect is -59.4%.

Q: For `O=S(=O)(Nc1cnn(C2CCOCC2)c1)c1ccc2c(c1)CCO2`, which Percent Effect [1] is on record?
A: The Percent Effect was 0.452%.

Q: And the Percent Effect [2]?
A: Its Percent Effect is -15.1%.

Q: `Cn1cc(C2CCCN2CCCc2nc(-c3cccs3)no2)cn1` (configuration not stated) was tested. Which Percent Effect [1] did it give?
A: Its Percent Effect is 0.756%.

Q: What about the Percent Effect [2] of the same compound?
A: The Percent Effect was 6.08%.

Q: What does the source list for `Cc1ccc(C(=O)N2CCC(Oc3ccc(F)cc3F)CC2)c(=O)[nH]1`?
A: Percent Effect [1]: -4.97%; Percent Effect [2]: 30.4%

Q: Which results are given for `N#Cc1cn(C2CC2)c(=O)n(CC(O)c2ccccc2F)c1=O` (configuration not stated)?
A: Percent Effect [1]: 0.3%; Percent Effect [2]: 14.2%
